Source: PubChem BioAssay (Tox21)
Records with an inconclusive call do not appear. The source made the active and inactive calls. Unless noted, the call rests on the fitted dose curve; in most records, active means well fitted curve in the direction sought with a large enough effect in the repeat runs; inconclusive means weak or mixed curves; inactive means no such curve, though single readings can be large; an effect the other way counts as inactive or inconclusive.

Assays:
[1] = qHTS assay to identify small molecule antagonists of the estrogen receptor alpha (ER-alpha) signaling pathway using the BG1 cell line in the presence of 0.1 nM 17-beta-estradiol - cell viability counter screen (AID 1259241); further: nearly all actives have a fitted effect of over 40% in size
Method in brief: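 VM7Luc4E2 cells (endogenous full-length ER-alpha, 4xERE-luciferase), cultured 5 days in charcoal-stripped serum, exposed to compounds with 0.1 nM 17beta-estradiol (final) for 22 hr at 37C. Viability read in same wells as live-cell protease fluorescence after 30 min.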

[2] = qHTS assay to identify small molecule antagonists of the androgen receptor (AR) signaling pathway using the MDA cell line in the presence of 0.5 nM R1881 - cell viability counter screen (AID 1259242); further: nearly all actives have a fitted effect of over 45% in size
Method in brief: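 Live-cell protease fluorescence, CellTiter-Fluor, 30 min at 37C. Cells: MDA-kb2, 3,000/well, preincubated 5 hr. Compounds plus 0.5 nM R1881 final, 16 hr, 37C, 0% CO2.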

[3] = qHTS assay to identify small molecule phospholipidosis (PLD) inducers (AID 1259344; active means well fitted curve in the direction sought with a large enough effect; an effect the other way counts as inactive or inconclusive)
Method in brief: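 Phospholipid accumulation was scored by imaging: fixed, Hoechst-counterstained HepG2 cells stained with LipidTOX Red after 24 h compound exposure at 37 C. Read-outs were pit count and pit intensity per well or per cell, with amiodarone and DMSO controls.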

[4] = qHTS assay to identify small molecule HDAC inhibitors (AID 1259364);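 further: wild-type HCT-116 cells with endogenous class I/II HDAC activity; top concentration of the series differs between compounds; nearly all actives have a fitted effect of over 45% in size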
Method in brief: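 HCT-116 (wild type), 1,500 cells/well, overnight; compound 2 hr 37C 5% CO2; HDAC-Glo I/II reagent 30 min RT; luminescence readout.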

[5] = qHTS assay to identify small molecule HDAC inhibitors - cell viability counter screen (AID 1259365); further: series mostly up to about 92 µM; nearly all actives have a fitted effect of over 50% in size
Method in brief: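 Wild-type HCT-116 cells, 1,500/well, cultured overnight, then compound-treated 2 h at 37 C. Viability measured as ATP luminescence with CellTiter-Glo after 30 min at room temperature.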

[6] = qHTS assay to identify small molecule agonists of the sonic hedgehog signaling (Shh) pathway - cell viability counter screen (AID 1259366); further: nearly all actives have a fitted effect of over 50% in size
Method in brief: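 NIH/3T3-derived Gli1-Luc reporter cells, 2,000 per well, received compound after 4 h and were treated about 23 h at 37C. Viability measured in the same wells by CellTiter-Fluor fluorescence after 1 h.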

[7] = qHTS assay to identify small molecule antagonists of the sonic hedgehog signaling (Shh) pathway - cell viability counter screen (AID 1259367); further: nearly all actives have a fitted effect of over 55% in size
Method in brief: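 Viability was read by CellTiter-Fluor fluorescence in the same wells, reagent added 23 hr into compound treatment and incubated 1 hr at 37C. The 3T3 Gli1-Luc reporter cells (2,000/well) received conditioned medium after compound and ran 24 hr.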

[8] = qHTS assay to identify small molecule agonists of the sonic hedgehog signaling (Shh) pathway (AID 1259368; calls by dose curve;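 further: NIH/3T3-derived 3T3Gli1-Luc cells carrying a stable Gli1-driven firefly luciferase reporter; series mostly up to about 92 µM; nearly all actives have a fitted effect of over 15% in size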)
Method in brief: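 Read-out: firefly luciferase luminescence from a Gli1 response element reporter stably integrated in NIH/3T3-derived 3T3Gli1-Luc cells, measured 30 min at room temperature after reagent addition. Compound exposure lasted 24 hr at 37 C, 5% CO2.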

[9] = qHTS assay to identify small molecule antagonists of the sonic hedgehog signaling (Shh) pathway (AID 1259369; calls by dose curve; further: nearly all actives have a fitted effect of over 45% in size; further: potency means the concentration at half of the fitted maximal effect)
Method in brief: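 Luminescence readout: firefly Luc under Gli1 response element in 3T3Gli1-Luc cells (NIH/3T3 clone). Antagonist mode, stimulation by conditioned medium; compound exposure 24hr at 37 C, 5% CO2.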

[10] = molecular target: Estrogen receptor beta (Homo sapiens) (UniProt Q92731); experiment: qHTS assay to identify small molecule agonists of the estrogen receptor beta (ER-beta) signaling pathway (AID 1259377; active means well fitted activation curve with a large enough effect in the signal ratio in the repeat runs, not every such curve was filed as active; the % refers to the signal ratio)
Estrogen receptor beta (Homo sapiens), sequence (Q92731 whole entry, looked up): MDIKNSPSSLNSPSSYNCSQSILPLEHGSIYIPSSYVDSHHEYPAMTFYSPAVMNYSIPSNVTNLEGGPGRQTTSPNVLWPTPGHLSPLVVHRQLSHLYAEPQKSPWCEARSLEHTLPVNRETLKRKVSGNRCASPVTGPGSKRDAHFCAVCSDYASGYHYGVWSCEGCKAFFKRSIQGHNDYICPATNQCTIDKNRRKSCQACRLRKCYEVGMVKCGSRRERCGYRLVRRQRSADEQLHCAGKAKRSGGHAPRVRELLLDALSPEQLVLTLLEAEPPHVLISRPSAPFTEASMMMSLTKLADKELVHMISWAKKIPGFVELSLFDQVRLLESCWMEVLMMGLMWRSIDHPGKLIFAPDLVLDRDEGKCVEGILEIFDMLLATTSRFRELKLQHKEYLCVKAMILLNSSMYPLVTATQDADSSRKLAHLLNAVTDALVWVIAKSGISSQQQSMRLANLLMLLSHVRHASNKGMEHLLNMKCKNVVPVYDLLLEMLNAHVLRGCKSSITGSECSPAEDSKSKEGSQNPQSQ
Method in brief: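 ER-beta-UAS-bla HEK293T cells in medium with 2% charcoal-stripped FBS were exposed to compounds for 16 h at 37C. Beta-lactamase reporter activity was read as fluorescence after 2 h with LiveBLAzer B/G FRET substrate at room temperature.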

[11] = molecular target: Estrogen receptor beta (Homo sapiens) (UniProt Q92731); experiment: qHTS assay to identify small molecule antagonists of the estrogen receptor beta (ER-beta) signaling pathway (AID 1259378; active means well fitted inhibition curve with a large enough effect in the signal ratio in the repeat runs, not every such curve was filed as active; the % refers to the signal ratio; further: potency means the concentration at half of the fitted maximal effect)
Method in brief: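 Antagonist mode: compounds added to beta-lactamase reporter HEK293T ER-beta-UAS cells stimulated with E2 (1nM final), 16 hr at 37C. LiveBLAzer B/G FRET substrate, 2 hours room temperature, fluorescence read-out.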

[12] = qHTS assay to identify small molecule agonists of the estrogen receptor beta (ER-beta) signaling pathway - cell viability counter screen (AID 1259380); further: nearly all actives have a fitted effect of over 30% in size; further: potency means the concentration at half of the fitted maximal effect
Method in brief: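 Luminescence read-out (CellTiter-Glo, 30 min, room temp) taken in the same wells as the beta-lactamase reporter assay; ER-beta-UAS-bla HEK293T cells exposed to DMSO-dissolved compounds for 16 hr at 37C in 2% charcoal-stripped FBS medium.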

[13] = qHTS assay to identify small molecule antagonists of the estrogen receptor beta (ER-beta) signaling pathway - cell viability counter screen (AID 1259382);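 further: HEK293T cells carrying ER-beta-UAS-bla reporter stimulated with estradiol; series mostly up to about 92 µM; nearly all actives have a fitted effect of over 55% in size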
Method in brief: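 Luminescent ATP read-out (CellTiter-Glo, 30 min, RT) taken in the same wells as the bla reporter assay. HEK293T ER-beta-UAS-bla cells in 2% charcoal-stripped FBS were exposed to compounds with 1nM E2 for 16 hr at 37C.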

[14] = qHTS assay to identify small molecule agonists or antagonists of the thyroid stimulating hormone receptor (TSHR) signaling pathway - wild type cell line counter screen (AID 1259384; calls by dose curve)
Method in brief: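 Counter screen in untransfected Hek293: compounds (15-point titration, triplicate) plus phosphodiesterase inhibitor Ro20-1724 added after 18 h plating; 30 min RT. Intracellular cAMP via competitive d2/cryptate immunoassay, 1 h incubation.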

[15] = molecular target: Thyrotropin receptor (Homo sapiens) (UniProt P16473); experiment: qHTS assay to identify small molecule antagonists of the thyroid stimulating hormone receptor (TSHR) signaling pathway (AID 1259385; calls by dose curve; further: nearly all actives have a fitted effect of over 20% in size; further: potency means the concentration at half of the fitted maximal effect)
Thyrotropin receptor (Homo sapiens), sequence (P16473 whole entry, looked up): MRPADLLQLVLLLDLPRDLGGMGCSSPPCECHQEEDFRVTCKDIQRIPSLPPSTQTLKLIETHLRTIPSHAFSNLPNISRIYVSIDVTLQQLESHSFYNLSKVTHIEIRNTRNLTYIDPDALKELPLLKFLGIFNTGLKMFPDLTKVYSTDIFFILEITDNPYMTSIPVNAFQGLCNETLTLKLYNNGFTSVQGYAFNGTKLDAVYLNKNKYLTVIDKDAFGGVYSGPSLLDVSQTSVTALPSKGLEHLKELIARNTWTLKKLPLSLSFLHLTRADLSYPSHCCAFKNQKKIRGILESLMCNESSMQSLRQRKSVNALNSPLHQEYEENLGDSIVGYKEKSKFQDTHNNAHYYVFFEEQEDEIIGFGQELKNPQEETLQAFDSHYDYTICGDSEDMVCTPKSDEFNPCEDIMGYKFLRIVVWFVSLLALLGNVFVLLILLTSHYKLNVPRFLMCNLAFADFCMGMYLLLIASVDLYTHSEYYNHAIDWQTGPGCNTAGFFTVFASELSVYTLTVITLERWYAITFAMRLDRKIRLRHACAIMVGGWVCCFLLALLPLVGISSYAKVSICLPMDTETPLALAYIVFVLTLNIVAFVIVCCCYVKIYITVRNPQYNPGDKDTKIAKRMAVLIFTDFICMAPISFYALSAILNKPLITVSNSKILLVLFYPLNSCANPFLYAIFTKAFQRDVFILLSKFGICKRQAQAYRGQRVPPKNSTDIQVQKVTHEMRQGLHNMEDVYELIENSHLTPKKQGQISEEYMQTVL
Method in brief: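 Antagonist mode: compound-treated TSHR-expressing HEK293 cells were stimulated with 1.5 ng/mL TSH (final) in presence of Ro20-1724 for 30 min at RT. HTRF cAMP detection after 1 h; each compound tested at 15 concentrations, triplicate.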

[16] = molecular target: Estrogen receptor (Homo sapiens) (UniProt P03372); experiment: qHTS assay to identify small molecule antagonists of the estrogen receptor alpha (ER-alpha) signaling pathway using the BG1 cell line in the presence of 0.1 nM 17-beta-estradiol (AID 1259244); further: nearly all actives have a fitted effect of over 50% in size; further: potency means the concentration at half of the fitted maximal effect
Estrogen receptor (Homo sapiens), sequence (P03372 whole entry, looked up): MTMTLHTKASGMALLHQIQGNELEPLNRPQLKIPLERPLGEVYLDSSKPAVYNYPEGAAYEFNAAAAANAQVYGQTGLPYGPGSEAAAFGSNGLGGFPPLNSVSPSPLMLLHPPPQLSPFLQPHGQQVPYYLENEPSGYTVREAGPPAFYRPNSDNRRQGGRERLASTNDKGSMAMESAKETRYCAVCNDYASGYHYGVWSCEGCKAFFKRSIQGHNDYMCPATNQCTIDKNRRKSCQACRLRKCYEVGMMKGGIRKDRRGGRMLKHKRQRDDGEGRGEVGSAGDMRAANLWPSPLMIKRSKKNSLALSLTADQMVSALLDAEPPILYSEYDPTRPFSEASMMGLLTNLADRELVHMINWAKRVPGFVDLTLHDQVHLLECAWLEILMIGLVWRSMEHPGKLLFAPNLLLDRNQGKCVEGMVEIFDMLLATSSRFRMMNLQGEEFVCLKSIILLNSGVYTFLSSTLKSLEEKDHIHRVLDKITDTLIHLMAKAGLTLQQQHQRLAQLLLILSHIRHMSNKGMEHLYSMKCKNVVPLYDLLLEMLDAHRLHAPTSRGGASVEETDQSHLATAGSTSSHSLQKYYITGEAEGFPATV
Method in brief: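 Luminescence after ONE-Glo (30 min, room temperature) measured ERE-luciferase activity in VM7Luc4E2 cells treated 22 h with compound and 0.1 nM final 17beta-estradiol as stimulator.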

[17] = qHTS assay to identify small molecule agonists of the androgen receptor (AR) signaling pathway in the presence of an antagonist - cell viability counter screen (AID 1259379);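 further: MDA-kb2 human breast cancer cells carrying an MMTV luciferase reporter; series mostly up to about 92 µM; nearly all actives have a fitted effect of over 25% in size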
Method in brief: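 Viability counter screen: CellTiter-Fluor fluorescence, measured in the same wells as the luciferase read-out. MDA-kb2 cells, 3,000/well, with nilutamide at 3.0uM final and compounds at 15 concentrations, 16 hr at 37C, 0% CO2.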

[18] = molecular target: Estrogen receptor (Homo sapiens) (UniProt P03372); experiment: qHTS assay to identify small molecule agonists of the estrogen receptor alpha (ER-alpha) signaling pathway in the presence of an antagonist (AID 1259383; calls by dose curve; further: top concentration of the series differs between compounds; nearly all actives have a fitted effect of over 15% in size)
Method in brief: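 Luciferase luminescence (ONE-Glo, 30min at room temperature) measured in VM7Luc4E2 cells after 22hr compound exposure at 15 concentrations, with 10.0nM ICI-182,780 final present; cells express endogenous ER-alpha and carry four EREs upstream of luciferase.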

Measured: Potency

C#CCOC(C(=O)OCCN(C)C)(c1ccccc1)c1ccccc1
not listed: [16] | [17] | [18]
inactive: all other assays above

Nc1nc(=S)[nH][nH]1
not listed: [3] | [7] | [8] | [10] | [12]
inactive: all other assays above

CC(=O)C(C)(C)C
not listed: [3] | [7] | [9] | [12]
inactive: all other assays above

N#C/C(N)=C(/N)C#N
not listed: [3] | [7] | [10] | [12] | [17]
inactive: all other assays above

CCOc1ccc(C(C)(C)COCc2cccc(Oc3ccccc3)c2)cc1
not listed: [3] | [6] | [7] | [9] | [10] | [12]
inactive: all other assays above

ClCC(Br)CBr (stereo not drawn)
not listed: [3] | [10] | [17]
inactive: all other assays above

CCN(C)N=O
not listed: [3] | [7] | [10] | [11] | [17]
inactive: all other assays above

CC(C)N(CCC(C(N)=O)(c1ccccc1)c1ccccn1)C(C)C (stereo not drawn)
not listed: [10] | [12] | [16] | [17] | [18]
inactive: all other assays above

CN1[C@@H]2CC[C@H]1CC(OC(=O)c1cc(Cl)cc(Cl)c1)C2 (stereo partly drawn)
active: [12] 26.6 µM | [15] 26.6 µM
not listed: [3] | [6] | [7] | [8] | [9]
inactive: all other assays above

CC(Cl)Cl
not listed: [3] | [7] | [9]
inactive: all other assays above

Cc1ccc(N)cc1C
not listed: [3] | [7] | [12]
inactive: all other assays above

Cn1cc[n+](C)c1 (tested in a mixture with another compound)
not listed: [3] | [10] | [11] | [12]
inactive: all other assays above

CCCN(CC1CC1)c1c([N+](=O)[O-])cc(C(F)(F)F)cc1[N+](=O)[O-]
not listed: [3] | [8] | [10]
inactive: all other assays above

CCOc1nc(F)cc2nc(S(=O)(=O)Nc3c(Cl)cccc3Cl)nn12
not listed: [3] | [6] | [7] | [10]
inactive: all other assays above

O=C1C(=O)c2cccc3cccc1c23
active: [16] 54.4 µM | [9] 4.32 µM | [12] 43.2 µM
not listed: [3] | [7] | [10]
inactive: all other assays above

CCBr
not listed: [3] | [9]
inactive: all other assays above

Cl/C=C\Cl
not listed: [3] | [10] | [11]
inactive: all other assays above

O=C1CN=C(c2ccccc2)c2cc(Cl)ccc2N1CC1CC1
active: [9] 51 µM | [11] 28.7 µM
not listed: [10] | [14] | [15] | [16] | [18]
inactive: all other assays above
